Source: PubChem BioAssay (NCI)
The panel holds about 79,000 compounds, 15% with a hit somewhere; the sample as a whole holds those more often. Activity calls are given as the source filed them. Cut-off read from the data, not from the text of the source: active = growth inhibition above about 70%; inactive = the rest.

Legend:
[1] = NCI Yeast Anticancer Drug Screen. Data for the rad52 strain (AID 147);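 note: 0% = growth of vehicle-treated control cultures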; conditions: S. cerevisiae rad52 mutant growth inhibition, stronger effect = higher value
In short: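 Read-out: growth inhibition versus vehicle-treated controls. Cells were a DNA repair-deficient yeast strain treated with compounds.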

[2] = NCI Yeast Anticancer Drug Screen. Data for the wt1 strain (AID 149);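 note: 0% = growth of vehicle-treated wt1 cultures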; conditions: S. cerevisiae wt1 strain (SPY 50644) growth inhibition, stronger effect = higher value
In short: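 Each compound is tested on wt1 yeast and the loss of growth versus vehicle gives the inhibition value.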

[3] = NCI Yeast Anticancer Drug Screen. Data for the rad50EPP+ strain (AID 151);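 note: 0% = growth of vehicle-treated control cultures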; conditions: S. cerevisiae rad50 mutant strain, stronger effect = higher value
In short: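 Growth inhibition read against vehicle controls in rad50EPP+ yeast, a strain altered in DNA damage repair, after compound exposure.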

[4] = NCI Yeast Anticancer Drug Screen. Data for the mgt1 strain (AID 153); conditions: S. cerevisiae mgt1 mutant growth inhibition, stronger effect = higher value
In short: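 mgt1 yeast grown with test compound; read-out is growth inhibition versus vehicle-treated cultures.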

[5] = NCI Yeast Anticancer Drug Screen. Data for the rad50 strain (AID 155);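 note: 0% = growth of vehicle-only cultures of the same strain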; conditions: S. cerevisiae rad50 strain growth inhibition, stronger effect = higher value
In short: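 Vehicle-treated cultures provide the reference for the growth inhibition reported for compound-exposed, repair-deficient yeast.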

[6] = NCI Yeast Anticancer Drug Screen. Data for the mec2-1 strain (AID 157); conditions: S. cerevisiae mec2-1 strain, stronger effect = higher value
In short: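 Yeast mec2-1 mutant treated with compound. Readout: growth inhibition vs vehicle controls.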

[7] = NCI Yeast Anticancer Drug Screen. Data for the rad14 strain (AID 159);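 note: 0% = growth of vehicle-treated control cultures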; conditions: S. cerevisiae rad14 strain growth inhibition, stronger effect = higher value
In short: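 Inhibition of growth is reported for a repair-deficient yeast mutant following compound treatment, calculated relative to cultures that received vehicle.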

[8] = NCI Yeast Anticancer Drug Screen. Data for the CLN2oe strain (AID 163);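 note: 0% = growth of vehicle-only control cultures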; conditions: S. cerevisiae CLN2oe strain, stronger effect = higher value
In short: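 Read-out: yeast growth inhibition, expressed relative to vehicle-only controls. The strain bears an engineered cell-cycle alteration.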

[9] = NCI Yeast Anticancer Drug Screen. Data for the cln2 rad14 strain (AID 165);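 note: 0% = growth equal to vehicle treated cultures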; conditions: S. cerevisiae cln2 rad14 strain, stronger effect = higher value
In short: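 cln2 rad14 yeast strain; compound exposure; growth inhibition read vs vehicle controls.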

[10] = NCI Yeast Anticancer Drug Screen. Data for the bub3 strain (AID 167); conditions: S. cerevisiae bub3 mutant strain, stronger effect = higher value
In short: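 Mutant yeast screening strain plus compound; vehicle-treated cultures serve as the 0% inhibition reference.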

[11] = NCI Yeast Anticancer Drug Screen. Data for the wt2 strain (AID 169); conditions: S. cerevisiae wt2 strain growth inhibition, stronger effect = higher value
In short: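 Read-out: growth inhibition versus vehicle-treated control cultures after compound exposure of the yeast strain.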

[12] = NCI Yeast Anticancer Drug Screen. Data for the mlh1 strain (AID 171);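 note: 0% = growth of vehicle-treated control cultures of the same strain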; conditions: S. cerevisiae mlh1 strain growth inhibition, stronger effect = higher value
In short: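 Read-out: growth inhibition versus vehicle controls. Strain: engineered yeast with a defined DNA repair or cell cycle defect, compound-treated.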

[13] = NCI Yeast Anticancer Drug Screen. Data for the sgs1 strain (AID 173);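 note: 0% = growth of vehicle-only control cultures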; conditions: S. cerevisiae sgs1 mutant, stronger effect = higher value
In short: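 Read-out: yeast growth inhibition relative to vehicle controls, following compound exposure of a strain with a defined DNA repair/cell cycle alteration.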

[14] = NCI Yeast Anticancer Drug Screen. Data for the mlh1 rad18 strain (AID 175); conditions: S. cerevisiae mlh1 rad18 strain growth inhibition, stronger effect = higher value
In short: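 Yeast w/ defined DNA-repair lesions; compound exposure; growth vs vehicle controls → % inhibition.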

[15] = NCI Yeast Anticancer Drug Screen. Data for the rad18 strain (AID 177); conditions: S. cerevisiae rad18 mutant growth inhibition, stronger effect = higher value
In short: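 Readout: growth inhibition vs vehicle controls. Cells: genetically altered yeast strain, DNA repair defect.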

[16] = at 5.0 µM (retest, dose inferred, filed as 0.5)
[17] = at 50.0 µM (retest, dose inferred, filed as 5.0)

Measured: growth inhibition

CCCCCCCCCCCC1=NCCO1
inactive: [1]; at 1.2 µM 3% | [1]; at 3.7 µM 3% | [1]; at 11.0 µM -1% | [1]; at 33.0 µM 18% | [2]; at 1.2 µM 1% | [2]; at 3.7 µM -1% | [2]; at 11.0 µM 2% | [2]; at 33.0 µM 15% | [3]; at 1.2 µM 4% | [3]; at 3.7 µM 5% | [3]; at 11.0 µM 16% | [3]; at 33.0 µM 27% | [3]; at 100.0 µM 53% | [4]; at 1.2 µM -5% | [4]; at 3.7 µM 3% | [4]; at 11.0 µM 0% | [4]; at 33.0 µM 27% | [5]; at 1.2 µM 9% | [5]; at 3.7 µM 18% | [5]; [16] -11% | [5]; at 11.0 µM 14% | [5]; at 33.0 µM 29% | [5]; [17] 8% | [5]; at 50.0 µM 25.1% | [6]; at 1.2 µM -6% | [6]; at 3.7 µM -4% | [6]; [16] -12% | [6]; at 11.0 µM -13% | [6]; at 33.0 µM 18% | [6]; [17] -21% | [6]; at 50.0 µM 46.3% | [7]; at 1.2 µM 3% | [7]; at 3.7 µM 9% | [7]; at 11.0 µM 15% | [7]; at 33.0 µM 50% | [8]; at 1.2 µM -3% | [8]; at 3.7 µM -1% | [8]; at 11.0 µM 4% | [8]; at 33.0 µM 19% | [9]; [16] -18% | [9]; [17] 36% | [9]; at 50.0 µM 21% | [10]; at 1.2 µM -19% | [10]; at 3.7 µM -27% | [10]; [16] -34% | [10]; at 11.0 µM -1% | [10]; at 33.0 µM 8% | [10]; [17] 31% | [10]; at 50.0 µM 24.5% | [11]; at 1.2 µM -1% | [11]; at 3.7 µM 0% | [11]; at 11.0 µM 2% | [11]; at 33.0 µM 61% | [12]; at 1.2 µM -5% | [12]; at 3.7 µM -3% | [12]; at 11.0 µM -10% | [12]; at 33.0 µM 16% | [13]; at 1.2 µM 1% | [13]; at 3.7 µM -1% | [13]; at 11.0 µM 6% | [13]; at 33.0 µM 63% | [14]; [16] -16% | [14]; at 50.0 µM 41% | [15]; at 1.2 µM 4% | [15]; at 3.7 µM 8% | [15]; at 11.0 µM 5% | [15]; at 33.0 µM 10%
active: [1]; at 100.0 µM 98% | [2]; at 100.0 µM 98% | [4]; at 100.0 µM 99% | [5]; at 100.0 µM 99% | [6]; at 100.0 µM 99% | [7]; at 100.0 µM 99% | [8]; at 100.0 µM 99% | [10]; at 100.0 µM 98% | [11]; at 100.0 µM 99% | [12]; at 100.0 µM 99% | [13]; at 100.0 µM 99% | [14]; [17] 71% | [15]; at 100.0 µM 98%
